Values without a mark were called inactive. Inconclusive results are not listed. The source made the active and inactive calls. Unless noted, the call rests on the fitted dose curve; in most records, active means well fitted curve in the direction sought with a large enough effect; inconclusive means small, poorly fitted or top-dose-only effect, or another doubt; inactive means no such curve, though single readings can be large; an effect the other way counts as inactive or inconclusive.

In assay [1] the target is Alpha-galactosidase (Coffea arabica) (UniProt Q42656). Nature of the assay: Counterscreen for Glucocerebrosidase Inhibitors: qHTS Assay for Coffee Bean alpha-Galactosidase at pH 4.5 (AID 957).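 Further: series mostly up to about 77 µM; plate controls were enzyme alone for no effect and no enzyme for full effect.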 The essentials: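 Green coffee bean enzyme (2 nM final) was incubated with compounds (0.7 nM to 77 uM) and 4-methylumbelliferyl alpha-D-galactopyranoside (80 uM final) in 50 mM citric acid, 0.005% Tween-20, pH 4.5, 20 min at room temperature; AC50 from Hill fits.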

The nature of assay [2]: Validation screen for inhibitors of Lassa infection (AID 463096; calls by dose curve; further: potency means the concentration at half of the fitted maximal effect).
A short description of assay [3]: Inducers of the Endoplasmic Reticulum Stress Response (ERSR) in human glioma: Validation (AID 504836). Further: 0% is about no effect. The essentials:
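ERSR induction read as luciferase luminescence (Bright-Glo, 10 min at room temperature) in stably transfected human U87-MG glioma cells exposed to compounds for 16 h, using GRP78 as sensor.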

A short description of assay [4]: qHTS for Inhibitors of the Functional Ribonucleoprotein Complex (vRNP) of Lassa (LASV) Arenavirus: LASV Primary Screen - GLuc reporter signal (AID 1347082; calls by dose curve; tested in HEK293 reporter line; further: series mostly up to about 57 µM; on the % scale 0 is the no-effect control and ±100 the full control effect; nearly all actives have a fitted effect of over 60% in size).
The nature of assay [5]: qHTS for Inhibitors of the Functional Ribonucleoprotein Complex (vRNP) of Lassa (LASV) Arenavirus: Viability assay - alamar blue signal for LASV Primary Screen (AID 1347083; calls by dose curve; tested in HEK293 reporter line; further: series mostly up to about 57 µM; on the % scale 0 is the no-effect control and ±100 the full control effect; nearly all actives have a fitted effect of over 80% in size).
Assay [6] in a line: qHTS for Inhibitors of the Functional Ribonucleoprotein Complex (vRNP) of Lymphocytic Choriomeningitis Arenaviruses (LCMV): Viability assay - alamar blue signal for LCMV Primary Screen (AID 1347085; calls by dose curve; tested in HEK293 reporter line; further: series mostly up to about 57 µM; on the % scale 0 is the no-effect control and ±100 the full control effect; nearly all actives have a fitted effect of over 80% in size).
The target in assay [7] is Nucleoprotein (Lymphocytic choriomeningitis virus (strain Armstrong)) (UniProt P09992). In words: qHTS for Inhibitors of the Functional Ribonucleoprotein Complex (vRNP) of Lymphocytic Choriomeningitis Arenaviruses (LCMV): LCMV Primary Screen - GLuc reporter signal (AID 1347086; calls by dose curve; further: series mostly up to about 57 µM; on the % scale 0 is the no-effect control and ±100 the full control effect; nearly all actives have a fitted effect of over 70% in size).
Assay [8] has as its target Alpha-galactosidase (Coffea arabica) (UniProt Q42656). In words: Counterscreen for Glucocerebrosidase Inhibitors: qHTS Assay for Coffee Bean alpha-Galactosidase at pH 5.9 (AID 998).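 Further: plate controls were uninhibited enzyme for no effect and no-enzyme basal signal for full effect.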 The essentials:
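Compounds were titrated from 0.7 nM to 77 uM against green coffee bean alpha-galactosidase (2 nM) using 80 uM fluorogenic 4-methylumbelliferyl substrate. After 20 min at room temperature, reactions were stopped at pH 10 and read by fluorescence.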

Assay [9] concerns the target Bile acid receptor (Homo sapiens) (UniProt Q96RI1). In words: qHTS assay for small molecule agonists of farnesoid X receptor signaling (AID 588527; calls by dose curve;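 further: series mostly up to about 77 µM; 0% = vehicle basal and 100% = reference agonist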). The following applies: HEK293T FXR-UAS-bla, beta-lactamase ratio, 16 h; activation: stronger effect = higher value. The method, boiled down: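 FXR-UAS-bla HEK293T, 10% dialyzed FBS; cpds up to 92 uM titration, 16 h 37 C; CCF4 dye 2 h RT; fluorescence. Normalized to chenodeoxycholic acid 100 uM (100%) and DMSO (0%); Hill fit gives EC50, efficacy.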

Assay [10] has as its target Voltage-gated inwardly rectifying potassium channel KCNH2 (Homo sapiens) (UniProt Q12809). Nature of the assay: qHTS Assay for Small Molecule Inhibitors of the Human hERG Channel Activity (AID 588834).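 Further: potency means the concentration at half of the fitted maximal effect; lower thallium flux fluorescence means stronger hERG block; nearly all actives have a fitted effect of over 50% in size.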 The essentials:
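Kinetic FDSS fluorescence; U2OS + hERG BacMam (~100 virus particles/cell); FluxOR Tl+ flux; ~10 min cpd; AC50 (Hill).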

Assay [11] addresses Arylsulfatase A (Homo sapiens) (UniProt P15289). Nature of the assay: qHTS screen for enhancers of Arylsulfatase A (ASA1): LOPAC Validation Assay (AID 720538). Further: 0% is about no effect. The essentials:
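Enhancer assay in patient-derived MLD fibroblasts carrying ASA-I179S: 48 h compound exposure at 37 C, then 14 h room-temperature pNCS turnover (0.5 mM final) in lysis buffer. Read by fluorescence at 525/598 nm after NaOH stop.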

Assay [12] addresses Cytochrome P450 3A4 (Homo sapiens) (UniProt P08684). Nature of the assay: qHTS Assay for Activators of Cytochrome P450 3A4 (AID 885). Further: nearly all actives have a fitted effect of over 65% in size. The method, boiled down: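 20nM CYP3A4 + 25uM Luciferin-PPXE (=KM), 200mM KPO4; cpd 10 min RT; NADPH regen, 60 min RT; stop w/ detection buffer, 20 min; luminescence. Normalized to 57 uM ketoconazole.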

Chain of Alpha-galactosidase (Coffea arabica) (Q42656 whole entry, looked up): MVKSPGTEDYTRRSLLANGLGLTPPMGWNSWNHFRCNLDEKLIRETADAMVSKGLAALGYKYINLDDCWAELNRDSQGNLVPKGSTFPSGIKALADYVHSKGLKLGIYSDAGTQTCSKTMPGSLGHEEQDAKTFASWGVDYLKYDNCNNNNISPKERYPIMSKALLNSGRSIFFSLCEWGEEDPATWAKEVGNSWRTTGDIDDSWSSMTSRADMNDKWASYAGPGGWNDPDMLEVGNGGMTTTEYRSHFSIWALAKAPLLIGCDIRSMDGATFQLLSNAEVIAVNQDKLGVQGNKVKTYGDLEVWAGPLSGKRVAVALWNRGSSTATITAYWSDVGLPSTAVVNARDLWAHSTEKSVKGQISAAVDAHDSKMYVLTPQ
Chain of Nucleoprotein (Lymphocytic choriomeningitis virus (strain Armstrong)) (P09992 whole entry, looked up): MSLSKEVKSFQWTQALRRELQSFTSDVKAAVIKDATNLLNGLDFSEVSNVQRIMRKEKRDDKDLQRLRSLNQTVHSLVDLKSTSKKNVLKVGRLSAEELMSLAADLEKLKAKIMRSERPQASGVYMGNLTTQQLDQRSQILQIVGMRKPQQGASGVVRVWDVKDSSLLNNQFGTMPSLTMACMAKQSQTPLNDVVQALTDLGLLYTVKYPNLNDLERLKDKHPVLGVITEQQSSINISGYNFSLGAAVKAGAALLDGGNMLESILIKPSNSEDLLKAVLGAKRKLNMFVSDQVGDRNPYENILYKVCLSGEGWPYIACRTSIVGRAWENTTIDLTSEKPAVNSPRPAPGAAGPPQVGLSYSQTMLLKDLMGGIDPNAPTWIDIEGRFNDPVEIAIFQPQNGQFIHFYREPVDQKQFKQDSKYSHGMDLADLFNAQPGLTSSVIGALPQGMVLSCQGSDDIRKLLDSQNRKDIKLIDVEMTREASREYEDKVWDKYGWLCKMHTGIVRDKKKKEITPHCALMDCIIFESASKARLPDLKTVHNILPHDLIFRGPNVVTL
Chain of Bile acid receptor (Homo sapiens) (Q96RI1 whole entry, looked up): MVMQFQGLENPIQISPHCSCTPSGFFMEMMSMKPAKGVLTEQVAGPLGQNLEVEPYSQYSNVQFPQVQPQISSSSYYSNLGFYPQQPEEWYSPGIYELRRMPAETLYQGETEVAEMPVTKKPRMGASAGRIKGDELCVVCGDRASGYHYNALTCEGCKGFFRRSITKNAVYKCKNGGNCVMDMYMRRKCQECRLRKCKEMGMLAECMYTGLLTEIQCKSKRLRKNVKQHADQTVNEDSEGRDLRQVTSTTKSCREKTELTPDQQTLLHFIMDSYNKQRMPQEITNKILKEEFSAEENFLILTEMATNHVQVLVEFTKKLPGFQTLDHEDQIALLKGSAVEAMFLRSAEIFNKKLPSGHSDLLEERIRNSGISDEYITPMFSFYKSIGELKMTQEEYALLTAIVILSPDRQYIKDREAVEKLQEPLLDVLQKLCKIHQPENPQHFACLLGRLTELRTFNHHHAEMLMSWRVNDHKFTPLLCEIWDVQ
Chain of Cytochrome P450 3A4 (Homo sapiens) (P08684 whole entry, looked up): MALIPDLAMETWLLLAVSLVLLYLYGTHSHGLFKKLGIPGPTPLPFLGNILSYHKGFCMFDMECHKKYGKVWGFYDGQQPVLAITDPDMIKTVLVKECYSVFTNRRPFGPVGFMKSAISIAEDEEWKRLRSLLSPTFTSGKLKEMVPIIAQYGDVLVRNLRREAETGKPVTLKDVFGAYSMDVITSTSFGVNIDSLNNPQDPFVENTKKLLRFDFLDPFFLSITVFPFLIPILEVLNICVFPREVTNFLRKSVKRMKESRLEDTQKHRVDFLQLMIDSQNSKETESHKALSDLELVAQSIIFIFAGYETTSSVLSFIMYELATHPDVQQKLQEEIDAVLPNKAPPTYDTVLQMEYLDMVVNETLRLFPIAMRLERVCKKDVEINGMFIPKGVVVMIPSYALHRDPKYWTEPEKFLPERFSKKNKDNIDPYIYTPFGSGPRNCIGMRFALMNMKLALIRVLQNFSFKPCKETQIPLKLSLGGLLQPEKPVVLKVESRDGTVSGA
Chain of Voltage-gated inwardly rectifying potassium channel KCNH2 (Homo sapiens) (Q12809 whole entry, looked up): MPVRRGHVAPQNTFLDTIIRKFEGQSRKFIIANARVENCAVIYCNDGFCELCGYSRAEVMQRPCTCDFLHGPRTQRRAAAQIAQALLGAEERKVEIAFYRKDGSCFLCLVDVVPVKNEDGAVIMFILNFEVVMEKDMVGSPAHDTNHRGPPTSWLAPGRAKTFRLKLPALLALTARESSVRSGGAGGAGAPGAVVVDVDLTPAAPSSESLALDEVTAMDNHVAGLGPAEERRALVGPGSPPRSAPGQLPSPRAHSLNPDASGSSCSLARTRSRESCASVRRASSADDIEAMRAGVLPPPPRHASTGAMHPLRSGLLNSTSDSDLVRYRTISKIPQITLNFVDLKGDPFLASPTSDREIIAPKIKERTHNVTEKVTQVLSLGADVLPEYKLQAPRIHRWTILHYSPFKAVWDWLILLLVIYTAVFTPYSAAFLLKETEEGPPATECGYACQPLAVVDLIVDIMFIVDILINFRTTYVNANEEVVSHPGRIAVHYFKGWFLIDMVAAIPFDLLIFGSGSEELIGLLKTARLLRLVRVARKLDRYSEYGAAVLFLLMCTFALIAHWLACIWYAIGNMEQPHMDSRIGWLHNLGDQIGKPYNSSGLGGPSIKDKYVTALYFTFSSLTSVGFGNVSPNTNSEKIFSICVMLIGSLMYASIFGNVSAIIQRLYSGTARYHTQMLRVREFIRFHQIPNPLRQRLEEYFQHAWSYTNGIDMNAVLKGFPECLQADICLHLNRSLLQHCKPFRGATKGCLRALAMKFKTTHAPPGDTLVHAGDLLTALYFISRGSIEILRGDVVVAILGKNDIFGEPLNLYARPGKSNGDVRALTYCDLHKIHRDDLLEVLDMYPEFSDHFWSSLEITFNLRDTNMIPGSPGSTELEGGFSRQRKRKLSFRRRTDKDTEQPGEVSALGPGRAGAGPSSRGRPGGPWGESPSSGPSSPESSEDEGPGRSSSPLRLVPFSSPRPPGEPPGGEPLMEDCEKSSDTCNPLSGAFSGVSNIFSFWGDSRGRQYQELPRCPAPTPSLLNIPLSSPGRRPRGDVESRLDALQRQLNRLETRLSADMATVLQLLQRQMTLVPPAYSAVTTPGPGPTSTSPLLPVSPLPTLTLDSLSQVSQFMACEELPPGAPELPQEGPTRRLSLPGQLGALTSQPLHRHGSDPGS
Chain of Arylsulfatase A (Homo sapiens) (P15289 whole entry, looked up): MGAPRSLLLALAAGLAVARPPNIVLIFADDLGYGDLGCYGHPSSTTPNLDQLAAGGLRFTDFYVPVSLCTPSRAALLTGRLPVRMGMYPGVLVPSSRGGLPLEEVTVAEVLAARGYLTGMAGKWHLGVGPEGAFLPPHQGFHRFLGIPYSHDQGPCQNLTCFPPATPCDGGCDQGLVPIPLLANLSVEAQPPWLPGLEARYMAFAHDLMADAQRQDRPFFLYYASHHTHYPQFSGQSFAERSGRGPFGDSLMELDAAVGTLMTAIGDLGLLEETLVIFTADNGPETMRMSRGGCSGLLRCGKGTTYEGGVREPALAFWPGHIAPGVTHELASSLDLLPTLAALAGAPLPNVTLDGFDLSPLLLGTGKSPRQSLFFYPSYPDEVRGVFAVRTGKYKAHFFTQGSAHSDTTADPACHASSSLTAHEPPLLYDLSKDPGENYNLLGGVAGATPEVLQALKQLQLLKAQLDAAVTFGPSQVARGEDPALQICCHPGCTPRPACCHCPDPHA

With `O=C1CCC(c2ccc(-n3ccnc3)cc2)=NN1`, the compound was classed as inactive in assay [1] and in assay [3]. Besides, the Potency result in [2], in [4], in [5], in assay [6] and in assay [7] was “inactive” throughout.
Turning to `CCCCCCCCCCCCCCSCC(=O)O`, the compound was called inactive in assay [1], in [8] and in assay [3]. Besides, the Potency result in assay [2], in assay [4], in assay [5], in assay [6] and in assay [7] was “inactive” throughout. In addition, the activation in assay [9] is 0.99%.
For `COc1ccc2c(c1)c(CC(=O)O)c(C)n2C(=O)c1ccccc1`, the call in assay [1], in assay [8] and in assay [3] was inactive. The Potency result in assay [2], in assay [4], in [5], in assay [6] and in assay [7] was “inactive” throughout.
For `C[C@@H](NCCc1ccc(O)cc1)[C@@H](O)c1ccc(O)cc1`, the Potency result in assay [2], in assay [4], in assay [5], in assay [6] and in assay [7] was “inactive” in each case. In addition, in assay [3], the result was inactive. Besides, the Potency in [10] was 7.94 µM (active).
As for `CC(=O)[C@H]1CCC2C3CC=C4C[C@@H](OS(=O)(=O)O)CC[C@]4(C)C3CC[C@@]21C` (stereo partly drawn), the Potency entry in [2], in assay [11], in assay [4], in [5], in [6] and in assay [7] was “inactive” throughout. Further, the compound was classed as inactive in assay [3].
Take `CC1(C)CCC2=C(O1)c1ccccc1C(=O)C2=O`: the Potency entry in assay [12], in assay [4], in assay [5], in assay [6] and in assay [7] was “inactive” throughout. For the same compound, the compound was classed as inactive in [1], in assay [8] and in [3]. Moreover, the Potency in [2] was 11.2 µM (active).
For the compound `N=C(N)c1ccc(N)cc1`, the compound was classed as inactive in [1] and in assay [3]. In addition, the Potency result in assay [2], in assay [4], in [5], in [6] and in [7] was “inactive” throughout.
As for `Fc1ccc(C(OCCCc2cnc[nH]2)c2ccc(F)cc2)cc1`, the compound was called inactive in assay [1] and in assay [3]. In addition, the Potency result in assay [2], in [4], in [5], in assay [6] and in [7] was “inactive” in each case.
For `NCCS(=O)O`, the call in [1] and in [3] was inactive. The Potency result in assay [2], in assay [4], in assay [5], in assay [6] and in assay [7] was “inactive” each time.
Regarding `CC(N)=O`, the outcome in [1], in [8] and in [3] was inactive. The Potency entry in assay [2], in assay [4], in assay [5], in assay [6] and in assay [7] was “inactive” throughout.
With `O=C(O)CC[C@@H](C(=O)O)N1C(=O)c2ccccc2C1=O`, the outcome in assay [1], in [8] and in assay [3] was inactive. Also, the Potency entry in assay [2], in assay [4], in assay [5], in assay [6] and in assay [7] was “inactive” in each case.
In the case of `N=C(N)SCCc1cnc[nH]1`, the call in assay [1], in assay [8] and in assay [3] was inactive. Besides, the Potency result in [2], in [4], in [5], in [6] and in [7] was “inactive” each time.
`NCCCNCCCCNCCCN`: the result in [1], in assay [8] and in assay [3] was inactive. The Potency result in assay [2], in assay [4], in assay [5], in assay [6] and in assay [7] was “inactive” throughout.
For `O=c1[nH]c2cc(C(F)(F)F)ccc2n1-c1cc(C(F)(F)F)ccc1O`, the compound was called inactive in assay [1], in assay [8] and in assay [3]. In addition, the Potency result in assay [2], in assay [4], in [5], in assay [6] and in assay [7] was “inactive” throughout.
For `N[C@@H](Cc1ccc(O)c(I)c1)C(=O)O`, the compound was classed as inactive in [1], in [8] and in [3]. In addition, the Potency result in [2], in assay [4], in assay [5], in [6] and in [7] was “inactive” throughout.
For `Cc1nc(N=Nc2cc(S(=O)(=O)O)c3cc([N+](=O)[O-])cc(S(=O)(=O)O)c3c2)c(COP(=O)(O)O)c(C=O)c1O`, the result in [1], in [8] and in assay [3] was inactive. Also, the Potency result in assay [2], in assay [4], in assay [5], in assay [6] and in assay [7] was “inactive” in each case.
Turning to `C[N+](C)(C)CC=O`, the call in [1], in assay [8] and in assay [3] was inactive. Also, the Potency result in assay [2], in assay [4], in [5], in [6] and in [7] was “inactive” each time.
As for `COc1cccc(C(=O)NCCN2CCN(c3ccc(Cl)cc3)CC2)c1`, the result in assay [1], in [8] and in assay [3] was inactive. The Potency result in assay [2], in assay [4], in assay [5], in [6] and in assay [7] was “inactive” each time.
For `O=C(c1cc(O)c(O)c([N+](=O)[O-])c1)c1ccccc1F`, the result in assay [1], in assay [8] and in assay [3] was inactive. For the same compound, the Potency result in assay [2], in assay [4], in [5], in [6] and in [7] was “inactive” throughout.
For `Clc1ccc(N2CCN(Cc3c[nH]c4ncccc34)CC2)cc1`, the compound was called inactive in [1], in assay [8] and in [3]. Moreover, the Potency entry in assay [2], in assay [4], in assay [5], in assay [6] and in assay [7] was “inactive” in each case.
Turning to `C[C@@H]1C(=O)NC2=Nc3cccc(Cl)c3CN21`, the compound was classed as inactive in [1], in assay [8] and in assay [3]. The Potency result in assay [2], in assay [4], in assay [5], in assay [6] and in assay [7] was “inactive” each time.
In the case of `O=C(O)C1=CCCNC1`, the outcome in assay [1], in [8] and in [3] was inactive. Further, the Potency entry in assay [2], in assay [4], in assay [5], in assay [6] and in assay [7] was “inactive” each time.
As for `Ic1ccc(N2CCN(Cc3c[nH]c4ncccc34)CC2)cc1`, the result in assay [1], in assay [8] and in [3] was inactive. For the same compound, the Potency result in assay [2], in assay [4], in assay [5], in [6] and in assay [7] was “inactive” in each case.
On to `O=C(O)[C@@H]1C[C@@H](C(=O)O)N1`, for which the compound was called inactive in [1], in assay [8] and in assay [3]. Besides, the Potency entry in assay [2], in [4], in assay [5], in [6] and in assay [7] was “inactive” in each case.
Take `N=C(N)SCCN`: the outcome in assay [1], in [8] and in [3] was inactive. Further, the Potency result in assay [2], in assay [4], in assay [5], in assay [6] and in [7] was “inactive” each time.
As for `O=c1[nH]c2cc(Cl)ccc2c(O)c1-c1ccc(Oc2ccccc2)cc1`, the compound was called inactive in assay [1], in assay [8] and in assay [3]. Moreover, the Potency entry in [2], in assay [4], in assay [5], in assay [6] and in assay [7] was “inactive” in each case.
On to `O=C(N[C@@H](Cc1ccccc1)C(=O)CCl)OCc1ccccc1`, for which the outcome in assay [1], in [8] and in assay [3] was inactive. The Potency in assay [2] is 6.31 µM (active). Further, the Potency entry in assay [4], in assay [5], in assay [6] and in assay [7] was “inactive” each time.
As to `Cn1c(=O)c2[nH]c(C3CCCC3)nc2n(C)c1=O`, the outcome in assay [1], in assay [8] and in [3] was inactive. Further, the Potency result in assay [2], in assay [4], in assay [5], in assay [6] and in assay [7] was “inactive” in each case.
Consider `COc1ccccc1N1CCN(CCCCN2C(=O)c3ccccc3C2=O)CC1`, for which the compound was called inactive in assay [1], in [8] and in assay [3]. Besides, the Potency entry in assay [2], in assay [4], in assay [5], in assay [6] and in assay [7] was “inactive” throughout.

(Values after PubChem BioAssay (NCATS).)
